From PubChem BioAssay (EPA / NIEHS)
The source holds several records for some structures; these can differ, active in one and inactive in another. Calls of active or inactive are those of the source. The calls were made as follows: active = hit-call score of the fitted dose curve at least 0.9, where 1 is the maximum; inactive = score below 0.9.

What was measured:
[1] = target: Transcription factor E2F1 (Homo sapiens) (UniProt Q01094); assay: ATG_E2F_CIS: Attagene CIS-FACTORIAL HepG2 Assay for human E2F Transcription Factor 1 (AID 2282935); conditions: HepG2 Attagene cis-reporter, E2F reporter RNA transcripts; actives raise or lower the signal
Outline: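 Liver-derived HepG2 cells expressing transfected promoter-driven reporter units received test chemical for 24 hours. Signal gains or losses were fitted bidirectionally against DMSO.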

[2] = ATG_E_Box_CIS: Attagene CIS-FACTORIAL HepG2 Assay for human Enhancer Box (E-box) (AID 2282936); conditions: HepG2 E-box cis-reporter transcription, actives raise or lower the signal
Outline: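 In this cell-based setup, HepG2 cells bearing transfected promoter-driven reporter units were exposed to chemicals for 24 h; reporter transcripts were amplified, 6-FAM-labelled, cut with HpaI and sized by capillary electrophoresis.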

[3] = ATG_M_61_CIS: Attagene CIS-FACTORIAL HepG2 Assay for M61 Transcription Factor (Internal Marker) (AID 2282937); conditions: HepG2 Attagene CIS-FACTORIAL M61 internal marker reporter; actives raise or lower the signal
Outline: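 Readout is reporter mRNA by RT-PCR, fluorescent primer extension and capillary electrophoresis, with gain or loss fitted relative to DMSO. Transfected HepG2 cells carrying endogenous-TF-driven cis reporters were exposed to chemicals for 24 hours.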

[4] = ATG_M_19_CIS: Attagene CIS-FACTORIAL HepG2 Assay for M19 Transcription Factor (Internal Marker) (AID 2282939); conditions: HepG2 Attagene CIS-FACTORIAL M19 internal marker reporter; actives raise or lower the signal
Outline: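 Chemical-treated HepG2 (24 h) with MRTU constructs; reporter transcripts detected by fluorescent RT-PCR fragment analysis on capillary electrophoresis. Internal background marker, DMSO as baseline.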

[5] = ATG_ERE_CIS: Attagene CIS-FACTORIAL HepG2 Assay for Estrogen Response Element (ERE) (AID 2282940); conditions: HepG2 ERE cis-reporter, Attagene RNA transcript; actives raise or lower the signal
Outline: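 Human liver cells (HepG2) bearing transiently transfected, promoter-regulated reporter units were exposed 24 h. Reporter mRNA induction was detected by capillary electrophoresis of labelled RT-PCR products and fitted bidirectionally to DMSO.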

[6] = ATG_Ets_CIS: Attagene CIS-FACTORIAL HepG2 Assay for human Erythroblast Transformation Specific (ETS) (AID 2282941); conditions: HepG2 ETS cis-reporter transcription, actives raise or lower the signal
Outline: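 RT-PCR/capillary electrophoresis fluorescence read-out of reporter mRNA; HepG2 transient multi-reporter transfection; 24 h compound exposure; gain or loss of signal fitted bidirectionally relative to DMSO.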

[7] = target: Hepatocyte nuclear factor 3-beta (Homo sapiens) (UniProt Q9Y261); assay: ATG_FoxA2_CIS: Attagene CIS-FACTORIAL HepG2 Assay for human Forkhead box A2 (FOXA2) (AID 2282942); conditions: HepG2 cis-reporter transcription factor activity, 24 h; actives raise or lower the signal
Outline: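 Endogenous transcription factor activity is captured via cis-element-driven reporter transcripts in transfected HepG2. Total RNA taken at 24 h post-dosing; labelled RT-PCR products resolved by capillary electrophoresis. Gain or loss fitted versus DMSO.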

[8] = ATG_FoxO_CIS: Attagene CIS-FACTORIAL HepG2 Assay for human Forkhead box O (FoxO) (AID 2282943); conditions: HepG2 Attagene cis-reporter, FoxO element, mRNA; actives raise or lower the signal
Outline: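 Transfected HepG2 reporter cells exposed to test chemical for 24 h; reporter RNA measured by reverse transcription, PCR and fluorescent capillary electrophoresis; curves fitted for increases and decreases against DMSO.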

[9] = ATG_GATA_CIS: Attagene CIS-FACTORIAL HepG2 Assay for human GATA Binding Protein (AID 2282944); conditions: HepG2 GATA cis-element reporter, Attagene multiplex mRNA; actives raise or lower the signal
Outline: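 Transfected cis-reporter HepG2 cells were treated with chemicals for 24 hours. Total RNA was then converted to cDNA, amplified with reporter-specific primers and analysed by fluorescent capillary electrophoresis, using DMSO-treated wells as baseline.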

[10] = ATG_GLI_CIS: Attagene CIS-FACTORIAL HepG2 Assay for human Zinc Finger Protein GLI1 (AID 2282945); conditions: HepG2, Attagene cis-factorial reporter mRNA, GLI element; actives raise or lower the signal
Outline: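 Transiently transfected HepG2 cells report endogenous transcription factor activity via cis-element-driven reporter units. After 24 h compound exposure, reporter mRNA was measured by RT-PCR with capillary electrophoresis; bidirectional fitting against DMSO baseline.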

[11] = target: Bile acid receptor (Homo sapiens) (UniProt Q96RI1); assay: ATG_IR1_CIS: Attagene CIS-FACTORIAL HepG2 Assay for human Nuclear Receptor Subfamily 1 Group H Member 4 (NR1H4), IR1 submotif (AID 2282946); conditions: IR1 reporter transcription, actives raise or lower the signal
Outline: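 Fluorescence of capillary-separated, HpaI-digested RT-PCR reporter products gave IR1-element mRNA induction in HepG2 cells 24 h after dosing. Endogenous transcription factors drove the cis-regulated reporters; activity was fitted bidirectionally against DMSO.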

[12] = ATG_GRE_CIS: Attagene CIS-FACTORIAL HepG2 Assay for human Glucocorticoid Response Elements (GRE) (AID 2282947); conditions: HepG2 GRE cis-reporter, Attagene multiplex mRNA; actives raise or lower the signal
Outline: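 Fluorescence intensity of reporter-specific cDNA fragments, separated by capillary electrophoresis, provides the signal. Constructs carry cis-regulating promoters in transiently transfected HepG2 liver cells; 24 h incubation; fitting is bidirectional against DMSO.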

[13] = ATG_ISRE_CIS: Attagene CIS-FACTORIAL HepG2 Assay for human Interferon Regulatory Factor 1 (IRF1) binding to an Interferon-Stimulated Response Element (ISRE) (AID 2282948); conditions: HepG2 ISRE cis-reporter (Attagene), mRNA transcription readout; actives raise or lower the signal
Outline: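 Read-out: fluorescent RT-PCR products resolved by capillary electrophoresis, reporting endogenous transcription factor activity via ISRE-driven reporter mRNA in transfected HepG2 cells dosed for 24 h; gain or loss fitted relative to DMSO.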

[14] = ATG_M_32_CIS: Attagene CIS-FACTORIAL HepG2 Assay for M32 Transcription Factor (Internal Marker) (AID 2282949); conditions: HepG2 Attagene cis-factorial M32 reporter, mRNA; actives raise or lower the signal;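 also: background control marker of the multiplexed CIS panel rather than a real target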
Outline: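 HepG2 human liver cells transiently transfected with cis-promoter-driven multiple reporter transcription units, dosed 24 h. Reporter mRNA quantified by RT-PCR, FAM-labelled primer extension, HpaI digest and capillary electrophoresis; bidirectional fit versus DMSO baseline.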

[15] = ATG_M_06_CIS: Attagene CIS-FACTORIAL HepG2 Assay for M06 Transcription Factor (Internal Marker) (AID 2282950); conditions: HepG2 Attagene CIS-FACTORIAL M06 internal marker reporter; actives raise or lower the signal
Outline: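 Cells (HepG2, transiently carrying cis-driven reporter units) receive chemical for 24 h before RNA isolation. Reporter cDNA is PCR-amplified, FAM-labelled by primer extension, HpaI-digested and sized on a capillary analyser.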

[16] = target: Hypoxia-inducible factor 1-alpha (Homo sapiens) (UniProt Q16665); assay: ATG_HIF1a_CIS: Attagene CIS-FACTORIAL HepG2 Assay for human Hypoxia Inducible Factor 1 (HIF1A) (AID 2282951); conditions: HepG2 Attagene cis-factorial HIF1a reporter transcription; actives raise or lower the signal
Outline: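 Activity is fitted in both directions relative to DMSO. Reporter transcripts are read by RT-PCR, fluorescent primer extension and capillary electrophoresis after 24 h chemical treatment. The cells are HepG2 carrying transiently transfected cis-element-driven reporter units responding to endogenous factors.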

[17] = target: Heat shock factor protein 1 (Homo sapiens) (UniProt Q00613); assay: ATG_HSE_CIS: Attagene CIS-FACTORIAL HepG2 Assay for human Heat Shock Transcription Factor 1 (HSE) (AID 2282953); conditions: HepG2 HSE cis-reporter, Attagene RNA transcription; actives raise or lower the signal
Outline: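 Liver-derived HepG2 cells carry transiently introduced multiple reporter units governed by cis promoters. Reporter RNA measured 24 h post-dose through reverse transcription, PCR amplification, fluorescent labelling and capillary electrophoresis, normalised to DMSO.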

[18] = ATG_MRE_CIS: Attagene CIS-FACTORIAL HepG2 Assay for human Metal Responsive Element (MRE) (AID 2282954); conditions: HepG2 MRE cis-reporter transcription, Attagene multiplex; actives raise or lower the signal
Outline: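 Measured here is mRNA induction from an MRE cis-element reporter in HepG2 after 24 h, quantified by fluorescence of labelled RT-PCR products on capillary electrophoresis; gain- and loss-of-signal fits use DMSO as baseline.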

[19] = ATG_EGR_CIS: Attagene CIS-FACTORIAL HepG2 Assay for human Early Growth Response 1 (EGR1) (AID 2282938); conditions: HepG2 Attagene CIS-FACTORIAL EGR reporter mRNA; actives raise or lower the signal
Outline: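 After 24 h compound exposure, RNA from reporter-transfected HepG2 cells was reverse-transcribed, PCR-amplified, fluorescently labelled and resolved by capillary electrophoresis. EGR1 reporter transcript changes, up or down, were fitted against DMSO, reflecting endogenous transcription-factor activity.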

[20] = target: Hepatocyte nuclear factor 6 (Homo sapiens) (UniProt Q9UBC0); assay: ATG_HNF6_CIS: Attagene CIS-FACTORIAL HepG2 Assay for human Hepatocyte Nuclear Factor 6 (HNF6) (AID 2282952); conditions: HepG2 Attagene cis-factorial HNF6 reporter transcription; actives raise or lower the signal
Outline: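 Readout: fluorescent reporter-transcript fragments resolved by capillary electrophoresis after RT-PCR, reflecting endogenous factor activity in transfected HepG2. Exposure 24 h. Gain or loss of signal fitted bidirectionally against DMSO.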

Measured: AC50

Sequence of Hepatocyte nuclear factor 3-beta (Homo sapiens) (Q9Y261 whole entry, looked up): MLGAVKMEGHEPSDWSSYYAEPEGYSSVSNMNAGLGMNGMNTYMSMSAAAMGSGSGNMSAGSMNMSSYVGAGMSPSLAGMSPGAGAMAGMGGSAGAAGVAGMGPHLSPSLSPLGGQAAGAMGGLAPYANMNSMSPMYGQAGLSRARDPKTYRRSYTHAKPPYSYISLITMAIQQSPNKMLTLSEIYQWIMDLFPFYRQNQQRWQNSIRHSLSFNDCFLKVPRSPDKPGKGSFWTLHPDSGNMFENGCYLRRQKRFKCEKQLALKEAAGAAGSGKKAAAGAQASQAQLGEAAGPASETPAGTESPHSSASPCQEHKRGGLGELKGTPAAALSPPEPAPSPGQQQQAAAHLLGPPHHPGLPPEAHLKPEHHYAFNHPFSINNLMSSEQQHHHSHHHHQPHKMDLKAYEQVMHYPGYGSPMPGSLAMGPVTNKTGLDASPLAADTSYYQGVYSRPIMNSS
Sequence of Hypoxia-inducible factor 1-alpha (Homo sapiens) (Q16665 whole entry, looked up): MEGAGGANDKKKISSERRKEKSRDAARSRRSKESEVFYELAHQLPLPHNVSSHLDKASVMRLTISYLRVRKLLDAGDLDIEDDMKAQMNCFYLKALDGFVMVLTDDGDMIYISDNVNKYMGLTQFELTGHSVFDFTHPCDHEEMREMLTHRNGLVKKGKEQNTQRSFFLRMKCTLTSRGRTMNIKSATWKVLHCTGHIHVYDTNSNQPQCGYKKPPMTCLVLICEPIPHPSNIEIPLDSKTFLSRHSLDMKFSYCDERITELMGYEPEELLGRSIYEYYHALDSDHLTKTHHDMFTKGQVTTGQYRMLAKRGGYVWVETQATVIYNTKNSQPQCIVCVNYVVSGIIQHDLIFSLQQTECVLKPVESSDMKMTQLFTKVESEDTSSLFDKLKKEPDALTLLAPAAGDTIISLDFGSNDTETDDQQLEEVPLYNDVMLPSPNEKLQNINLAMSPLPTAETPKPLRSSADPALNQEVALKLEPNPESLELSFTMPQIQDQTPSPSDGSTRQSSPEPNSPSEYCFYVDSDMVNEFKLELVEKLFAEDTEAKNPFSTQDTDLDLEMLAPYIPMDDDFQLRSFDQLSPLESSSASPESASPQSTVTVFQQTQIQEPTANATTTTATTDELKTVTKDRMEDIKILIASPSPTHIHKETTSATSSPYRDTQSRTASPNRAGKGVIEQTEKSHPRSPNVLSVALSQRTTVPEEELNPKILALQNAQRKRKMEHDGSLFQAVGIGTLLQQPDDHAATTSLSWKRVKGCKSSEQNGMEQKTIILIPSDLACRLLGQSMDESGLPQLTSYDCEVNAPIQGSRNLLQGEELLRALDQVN
Sequence of Transcription factor E2F1 (Homo sapiens) (Q01094 whole entry, looked up): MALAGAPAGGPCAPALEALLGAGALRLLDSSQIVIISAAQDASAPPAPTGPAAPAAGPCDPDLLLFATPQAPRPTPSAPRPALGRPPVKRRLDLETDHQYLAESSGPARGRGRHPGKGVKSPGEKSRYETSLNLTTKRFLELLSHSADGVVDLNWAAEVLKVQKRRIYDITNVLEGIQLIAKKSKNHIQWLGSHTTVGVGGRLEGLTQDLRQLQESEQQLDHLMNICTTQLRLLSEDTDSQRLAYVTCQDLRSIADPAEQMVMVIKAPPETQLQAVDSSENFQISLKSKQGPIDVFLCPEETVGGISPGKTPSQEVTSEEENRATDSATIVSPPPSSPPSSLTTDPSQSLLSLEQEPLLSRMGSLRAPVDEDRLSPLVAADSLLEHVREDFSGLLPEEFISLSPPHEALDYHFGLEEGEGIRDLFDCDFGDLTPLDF
Sequence of Hepatocyte nuclear factor 6 (Homo sapiens) (Q9UBC0 whole entry, looked up, the tested form may be a part): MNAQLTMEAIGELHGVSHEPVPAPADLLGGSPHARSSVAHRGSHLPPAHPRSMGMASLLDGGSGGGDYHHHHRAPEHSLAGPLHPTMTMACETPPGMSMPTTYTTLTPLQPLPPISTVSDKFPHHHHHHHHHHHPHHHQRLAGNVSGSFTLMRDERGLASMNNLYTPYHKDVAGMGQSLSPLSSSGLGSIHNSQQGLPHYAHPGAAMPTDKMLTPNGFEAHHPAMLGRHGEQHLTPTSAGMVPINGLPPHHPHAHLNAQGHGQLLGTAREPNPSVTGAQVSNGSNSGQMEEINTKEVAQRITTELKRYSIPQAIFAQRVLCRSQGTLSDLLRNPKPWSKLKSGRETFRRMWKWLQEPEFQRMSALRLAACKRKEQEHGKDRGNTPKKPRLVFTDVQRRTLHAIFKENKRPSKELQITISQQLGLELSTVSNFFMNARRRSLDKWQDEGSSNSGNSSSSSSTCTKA
Sequence of Heat shock factor protein 1 (Homo sapiens) (Q00613 whole entry, looked up): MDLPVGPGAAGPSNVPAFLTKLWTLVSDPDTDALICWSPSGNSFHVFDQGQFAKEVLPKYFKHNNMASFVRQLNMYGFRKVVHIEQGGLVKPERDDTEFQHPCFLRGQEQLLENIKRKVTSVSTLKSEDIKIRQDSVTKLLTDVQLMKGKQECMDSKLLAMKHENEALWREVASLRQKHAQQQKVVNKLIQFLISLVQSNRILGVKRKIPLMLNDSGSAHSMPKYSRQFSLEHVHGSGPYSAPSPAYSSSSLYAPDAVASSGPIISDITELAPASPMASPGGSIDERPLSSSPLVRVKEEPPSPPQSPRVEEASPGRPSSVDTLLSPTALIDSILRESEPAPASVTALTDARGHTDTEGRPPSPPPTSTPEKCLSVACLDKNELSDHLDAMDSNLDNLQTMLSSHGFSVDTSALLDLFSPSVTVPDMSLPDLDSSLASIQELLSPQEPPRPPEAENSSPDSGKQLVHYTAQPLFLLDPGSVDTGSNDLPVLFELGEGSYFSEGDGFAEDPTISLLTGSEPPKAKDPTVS
Sequence of Bile acid receptor (Homo sapiens) (Q96RI1 whole entry, looked up): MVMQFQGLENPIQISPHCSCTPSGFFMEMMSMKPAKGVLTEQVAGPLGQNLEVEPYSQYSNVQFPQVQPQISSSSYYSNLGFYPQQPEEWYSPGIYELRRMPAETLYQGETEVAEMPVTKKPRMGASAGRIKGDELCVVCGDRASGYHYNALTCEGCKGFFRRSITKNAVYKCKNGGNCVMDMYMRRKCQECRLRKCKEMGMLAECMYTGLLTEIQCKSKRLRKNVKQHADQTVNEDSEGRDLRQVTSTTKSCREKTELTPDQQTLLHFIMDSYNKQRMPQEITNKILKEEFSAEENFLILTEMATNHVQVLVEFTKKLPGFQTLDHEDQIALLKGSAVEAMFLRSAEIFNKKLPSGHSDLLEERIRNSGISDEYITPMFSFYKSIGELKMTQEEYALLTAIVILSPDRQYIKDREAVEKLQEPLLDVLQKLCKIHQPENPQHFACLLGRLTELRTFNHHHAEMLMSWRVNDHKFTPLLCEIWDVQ

O=C(O)COc1nc(Cl)c(Cl)cc1Cl
not listed: [19] | [20]
inactive: all other assays above

OC(c1ccc(Cl)cc1)(c1cncnc1)c1ccccc1Cl (centres undefined)
active: [2] 2.6 µM | [5] 3.79 µM | [12] 0.622 µM | [17] 69 µM | [18] 70.8 µM
inactive: [1] | [2] | [3] | [19] | [4] | [5] | [6] | [7] | [8] | [10] | [12] | [13] | [14] | [15] | [16] | [20] | [17] | [18]

CCON=C(CC)C1=C(O)CC(c2c(C)cc(C)cc2C)CC1=O (centres undefined)
not listed: [9] | [11]
inactive: all other assays above
